Hits are enriched below; roughly 12% of the tested compounds scored in any of these assays.
L3MBTL1 block = L3MBTL1 (human) inhibition. Q9Y468. AlphaScreen L3MBTL1–H3K9me1 peptide binding. Potency, µM (highest dose often 57.1 µM), inactives show at the highest dose activity, negative = inhibition, hits mostly inhibitors. 230,000 tested, 0.66% active. AID 485360; note: % is set by controls: 0 for no effect and ±100 for the full control effect; nearly all actives have a fitted effect of over 60% in size
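L3MBTL1 50 nM + b-AHA-H3(1-15)K9me1 75 nM, 30 min RT; compound added, 30 min RT; streptavidin donor/Ni-chelate acceptor beads 10 ug/mL each final, 30 min RT dark; AlphaScreen read.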
JMJD2A Tudor = JMJD2A Tudor domain (human) inhibition; O75164; AlphaScreen JMJD2A-Tudor / H3K4me3 peptide binding; Potency, µM (doses to about 114 µM), inactives show at the top dose activity change, negative = inhibition, usual class: inhibitors; 390,000 tested, 4.4% active; note: % is set by controls: 0 for no effect and ±100 for the full control effect; nearly all actives have a fitted effect of over 50% in size
Target sequence (O75164 whole entry, looked up, the tested form may be a part): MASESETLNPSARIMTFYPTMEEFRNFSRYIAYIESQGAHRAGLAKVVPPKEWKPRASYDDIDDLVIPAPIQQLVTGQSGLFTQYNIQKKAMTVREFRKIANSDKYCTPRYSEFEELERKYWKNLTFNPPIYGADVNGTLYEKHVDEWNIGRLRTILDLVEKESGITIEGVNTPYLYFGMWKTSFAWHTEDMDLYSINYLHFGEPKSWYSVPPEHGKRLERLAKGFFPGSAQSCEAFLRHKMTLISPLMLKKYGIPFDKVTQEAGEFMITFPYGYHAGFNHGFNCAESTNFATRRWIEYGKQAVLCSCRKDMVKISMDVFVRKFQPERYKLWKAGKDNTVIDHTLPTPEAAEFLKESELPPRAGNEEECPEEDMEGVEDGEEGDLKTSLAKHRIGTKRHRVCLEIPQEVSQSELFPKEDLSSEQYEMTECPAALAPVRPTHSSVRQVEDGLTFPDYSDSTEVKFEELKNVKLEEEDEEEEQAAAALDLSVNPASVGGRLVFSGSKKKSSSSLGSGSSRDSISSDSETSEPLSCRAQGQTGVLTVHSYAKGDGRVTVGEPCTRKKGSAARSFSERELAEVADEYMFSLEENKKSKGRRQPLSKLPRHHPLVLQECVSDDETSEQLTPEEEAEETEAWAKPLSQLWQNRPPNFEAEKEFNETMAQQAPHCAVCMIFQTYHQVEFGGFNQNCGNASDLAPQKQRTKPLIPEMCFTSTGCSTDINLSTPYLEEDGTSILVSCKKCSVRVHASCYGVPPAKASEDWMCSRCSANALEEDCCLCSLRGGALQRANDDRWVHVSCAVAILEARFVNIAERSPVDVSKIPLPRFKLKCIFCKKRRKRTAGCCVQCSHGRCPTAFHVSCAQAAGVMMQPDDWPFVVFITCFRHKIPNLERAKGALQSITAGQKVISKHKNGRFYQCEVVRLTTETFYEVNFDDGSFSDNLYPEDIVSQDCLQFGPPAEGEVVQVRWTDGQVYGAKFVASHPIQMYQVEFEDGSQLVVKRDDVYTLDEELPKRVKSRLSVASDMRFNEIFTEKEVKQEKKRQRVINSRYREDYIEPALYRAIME
Sfp PPTase inh = blocks B. subtilis Sfp PPTase activity. Q9F4F7. Biochemical Sfp PPTase activity, qHTS. Potency, µM, for the others: largest response in the series, negative = inhibition, usual class: inhibitors. 310,000 tested, 3.5% active. AID 1490;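 note: the enzyme is Sfp with the accession as filed and its product quenches rhodamine fluorescence; 0% = enzyme reaction without inhibitor and -100% = no enzyme wells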
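Buffer: 50 mM Hepes-Na pH 7.6, 10 mM MgCl2, 0.01% Nonidet P-40, 0.01% BSA. Enzyme 15 nM, pre-exposed to compound 15 min; substrates then added and fluorescence change tracked over 30 min.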
G9a block = inhibitors of human histone lysine methyltransferase G9a. Q96KQ7. G9a H3K9 monomethylation, AlphaScreen, 2 h. Potency, µM (series often up to 102 µM), for inactives: top-dose activity, negative = inhibition, usual class: inhibitors. 350,000 tested, 8.8% active. AID 504332; note: % is set by controls: 0 for no effect and ±100 for the full control effect; nearly all actives have a fitted effect of over 75% in size
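G9a (20 nM) was preincubated 15 min with compound, then reacted 2 h at room temperature with 500 nM biotin-H3K9 peptide and 20 µM SAM. Monomethyl-H3K9 detected by AlphaScreen using anti-H3K9me1 antibody.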
HP1b binding inh = blocks HP1-beta chromodomain binding to methylated histone tails; AlphaScreen HP1-beta / biotin-H3K9me3 peptide binding; 390,000 tested, 0.56% active; Potency, µM (highest dose often 114 µM), inactives show at the highest dose activity change, negative = inhibition, hits mostly inhibitors; note: nearly all actives have a fitted effect of over 70% in size
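HP1-beta protein (50 nM final) preincubated 30 min at room temperature with biotinylated H3(1-18)K9me3 peptide (50 nM) in PBS pH 7.4, 0.01% Tween-20, then compound added for 30 min. AlphaScreen streptavidin donor/nickel chelate acceptor beads (10 ug/mL final), 30 min dark, luminescence read.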
BAZ2B block = inhibitors of human BAZ2B bromodomain; AlphaScreen BAZ2B-H3K14Ac peptide displacement; Potency, µM (doses to about 114 µM), for the others: top-dose activity change, negative = inhibition, actives largely listed as inhibitors; 360,000 tested, 4.4% active; AID 504333; note: % is set by controls: 0 for no effect and ±100 for the full control effect; nearly all actives have a fitted effect of over 60% in size
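In this displacement format the biotinylated H3(5-23) peptide acetylated at Lys14 serves as ligand at 50 nM, with BAZ2B at 50 nM in PBS pH 7.4 containing 0.01% Tween-20. Donor and acceptor beads are 10 ug/mL final.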
* = called active by the depositor; u = inconclusive; x = no result given; ! = not active in a repeat; [ ] = remark or other dose. Calls come from the whole dose curve; as a rule, active = well fitted curve in the direction sought with a large enough effect; inconclusive = small, poorly fitted or top-dose-only effect, or another doubt; inactive = no such curve, though single readings can be large; an effect the other way counts as inactive or inconclusive. Potency is the fitted concentration of half-maximal effect.

SMILES	L3MBTL1 block	JMJD2A Tudor	Sfp PPTase inh	G9a block	HP1b binding inh	BAZ2B block
O=C(CN1C(=O)/C(=C/c2ccccc2F)SC1=S)NC1C=CS(=O)(=O)C1 (configuration not stated)	x	-11.0%	22.4µM*	x	49.5%	-31.8%
Cn1c(N)c(C(=O)COC(=O)CNC(=O)c2ccccc2Cl)c(=O)n(C)c1=O	11.0%	0.0%	x	8.9%[12.7 µM]	38.5%	-5.8%
O=C(NC(=S)Nc1cccnc1)c1cccc(Br)c1	x	-18.9%	1.9%	35.5µM*	-18.8%	-16.5%
OC[C@H]1OC(Nc2ccc(N=Nc3ccccc3)cc2)[C@@H](O)[C@@H](O)[C@@H]1O (some centres not stated)	x	-35.1%	-2.2%	x	11.2%	u
CC(C)CC(=O)Nc1nnc(SCc2cc(=O)n3ccccc3n2)s1	x	-7.5%	x	28.6%[59 µM]	23.7%[57 µM]	3.4%
O=C(Oc1ccccc1)N1CCC2(CC1)CN(c1ccccc1)C2	x	x	-7.7%	-12.8%[12.7 µM]	x	x
O=C1C(=O)N(Cc2cccnc2)C(c2cccc(Br)c2)/C1=C(/O)c1ccc2c(c1)OCO2 (configuration not stated)	x	u	-17.7%	u	19.3%	14.5%
CCCn1c(COc2cccc(C)c2)nc2ccccc21	x	67.1%	x	8.1%[59 µM]	97.2%	18.8%
CCN(CC)c1ccc(CNc2nnnn2C)cc1	-1.3%	-10.3%	4.3%	31.6µM*	15.5%	u
CCc1ccc(C(=O)c2cn(CC(=O)Nc3ccc(F)cc3)c3ccc(OC)cc3c2=O)cc1	x	-29.1%	x	u	37.1%	u
COc1cc(OC)c(OC)cc1/C=N/n1c(COc2ccccc2)n[nH]c1=S	x	17.8µM*	44.7µM*	u	u	-32.3%
NS(=O)(=O)c1cc(C(=O)O)cc(N2CCCC2)c1Oc1ccccc1	-2.9%	-10.1%	15.9%	17.8µM*!	9.7%	5.4%
O=S1(=O)N=C(Oc2ccc(Br)cc2)c2ccccc21	x	-29.8%	x	x	x	x
O=C(Nc1ccccc1)Nc1nnc(SCC(=O)N2CCCCC2)s1	x	0.3%	x	u	99.0%	-3.5%
O=C(c1cc(C(F)(F)F)cc(C(F)(F)F)c1)N1CCC2(CCN(Cc3nccs3)CC2)CC1	x	x	6.9%	-3.7%[12.7 µM]	x	x
CCC1NC(C(=O)O)Cc2c1[nH]c1ccccc21 (configuration not stated)	-3.5%	-13.6%	x	-4.0%[12.7 µM]	-13.9%	-11.9%
Cn1c(NC(=O)/C=C/c2ccco2)cc(=O)n(C)c1=O	-2.3%	-5.2%	56.2µM*	u	32.6%	-2.3%
O=C(NNC(=S)Nc1ccccc1Cl)c1ccccc1Br	x	-21.9%	-10.4%	39.8µM*	12.2%	-14.2%
CCOc1cccc(C(=O)NC(=S)Nc2cccc(NC(=O)c3ccccc3Cl)c2)c1	-3.4%	-8.2%	13.7%	-46.7%[59 µM]	5.8%	79.4µM*
O=C(CCCN1C(=O)/C(=C/c2ccccc2)SC1=S)N1CCOCC1	x	-35.9%	-7.3%	79.4µM*	u	39.8µM*
COc1ccc(C(=O)Nc2nc3c(s2)Cc2cc(OC)ccc2-3)cc1	-23.6%	-17.9%	79.4µM*	44.7µM*	-4.2%	-15.0%
CC(=O)c1cccc(NC(=O)/C(=C\c2cccnc2)NC(=O)c2ccccc2)c1	x	8.0%	16.7%	14.5%	24.1%	-1.5%
COC(=O)N1CCC[C@@]2(CCN(c3ccncc3)C2)C1	x	x	5.8%	-0.2%[12.7 µM]	x	x
CC(=O)Nc1cc2c(=O)n(Cc3ccccc3)c(C)nc2cc1N1CCOCC1	5.3%	-17.0%	9.8%	50.1µM*	20.1%	u
COc1cc2c(cc1OC)-c1c(OC)c(OC)cc3ccnc(c13)C2=O	0.0%	-24.6%	-4.2%	-15.0%	42.2%	14.1µM*
SMILES	L3MBTL1 block	JMJD2A Tudor	Sfp PPTase inh	G9a block	HP1b binding inh	BAZ2B block
COCCCn1c(=O)/c(=C\c2ccccc2OC(C)C)s/c1=C(/C#N)C(=O)Nc1ccc(C(=O)O)cc1	-9.2%	u	-24.7%	44.7µM*	-15.2%	50.1µM*
CC(C)CC(=O)NC(=S)NNC(=O)c1ccc([N+](=O)[O-])cc1	-0.8%	u	-27.2%	20µM*	-2.7%	3.0%
CN(C)CCCNC(=O)c1ccccn1	x	-16.3%	9.9%	8.1%	7.3%	-4.6%
CN(Cc1ccccc1)c1ccc(-c2nc(-c3ccco3)no2)cc1[N+](=O)[O-]	x	-13.6%	x	-33.4%[59 µM]	43.4%	0.8%
CN1C(=O)/C(=C2\SC(=S)N(CCCCCC(=O)O)C2=O)c2ccccc21	x	u	17.8%	-27.4%	39.8µM*	-20.6%
COC(=O)c1sccc1S(=O)(=O)N1CCN(c2cc(Cl)ccc2C)CC1	x	7.7%	x	16.5%[59 µM]	28.2%	7.3%
CCOc1ccc(NC(=O)C(CC)n2nc(-c3ccc(C)c(C)c3)ccc2=O)cc1 (configuration not stated)	x	-13.6%	x	-29.8%[59 µM]	14.0%	-5.6%
CCc1ccc2[nH]c(=O)c(CN(Cc3ccco3)Cc3nnnn3Cc3ccco3)cc2c1	x	-28.5%[57.1 µM]	x	x	-8.1%[57 µM]	x
c1ccc(-c2cc3ccccc3[nH]2)cc1	x	-9.4%	1.9%	x	26.4%	-4.7%
O=C(Nc1ccc(NC(=O)c2ccc(Br)cc2)c(Cl)c1)c1ccc(Br)cc1	x	-19.9%	x	-7.3%[59 µM]	22.3%	-3.6%
COc1ccc(-c2csc(NNC3=NCCCCC3)n2)cc1	-9.3%	u	12.6µM*	10µM*	u	u
Cc1ccc(-n2nnnc2SCC(=O)N2Cc3ccccc3CC2C(=O)O)cc1 (configuration not stated)	-7.9%	-8.8%	9.9%	44.7µM*	44.6%	-16.2%
COc1ccc(/C=C(\NC(=O)c2ccccc2)C(=O)NC2CCCCC2)cc1	x	-16.7%	x	-2.2%[59 µM]	24.1%	2.6%
Cc1cc(C(=O)C(=O)Nc2nncs2)c(C)n1-c1ccc(Cl)cc1	x	-11.6%	x	-23.9%[59 µM]	-9.3%	-28.1%
CC1(C)Cc2c(ccc3ccccc23)/C(=C/C#N)N1	-6.7%	u	-23.9%	50.1µM*	-10.7%	-11.9%
CC1Cc2ccccc2N1C(=O)COC(=O)c1ccc([N+](=O)[O-])o1 (configuration not stated)	u	-17.8%	x	x	11.8%	x
COc1ccc(CCNC(=O)c2oc(=O)c3ccccc3c2-c2ccccc2)cc1OC	x	14.9%	x	-8.3%[59 µM]	42.6%	-13.1%

Assay outcomes as filed in PubChem BioAssay.
